Shown are actives, neighbours in structure and some others; about 19% of the full set was active somewhere.
IL-1B inflam inh: blocks inflammasome-driven IL-1 beta release; THP-1 LPS/ATP IL-1B secretion, AlphaLISA, 16 h; stronger effect = lower value; activity change, % at 57.5 µM; 4.7% of 360,000 active; AID 743279; in the data active means activity change below about -50%; inconclusive means mostly about -30% to -49%
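Secreted IL-1B measured by AlphaLISA bead assay after 16 h compound exposure of THP-1 cells; compounds (final up to 57.5 uM) added 1 h before LPS (250 ng/mL) and ATP (1.25 mM) stimulation; lower signal means less secretion.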
HT1080NT lethal: kills 2HG-producing HT-1080-NT fibrosarcoma cells. HT-1080-NT fibrosarcoma viability, CellTiter-Glo ATP luminescence, 48 h. Potency, µM (series often up to 46.1 µM), actives largely listed as cytotoxic. 1.6% of 360,000 active;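 further: NT is the 2HG producing partner of a matched IDH1 knockdown line; nearly all actives have a fitted effect of over 55% in size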
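Compounds were tested in concentration-response format on HT-1080-NT cells for 48 hours at 37 degrees C. Cell viability came from CellTiter-Glo luminescence; curves were classified by r2, response magnitude and activity.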
HT1080 IDH1KD tx: HT-1080 IDH1 knockdown cell toxicity (counter line); HT-1080 IDH1 knockdown viability, ATP luminescence, 48 h; Potency, µM (doses to about 46.1 µM), most hits filed as cytotoxic; 2% of 360,000 active
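After a 2 h attachment period, IDH1KD HT-1080 cells took pin-transferred compound for 48 h at 37 °C; ATP-based luminescence after 10 min room-temperature reagent incubation reported viability.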
DT40 TDP1 CPT: growth inhibition of DT40 Tdp1-/-;hTDP1 cells with camptothecin (screen for TDP1 inhibitors). 12% of 420,000 active. Potency, µM (top dose mostly 46.2 µM), most hits filed as inhibitors. AID 686979. chicken DT40 Tdp1-/-;hTDP1 cells + 20 nM CPT, ATP luminescence, 48 h; further: nearly all actives have a fitted effect of over 55% in size
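Cell growth measured by CellTiter-Glo luminescence after a minimum 48 h, 37 C compound exposure with 20 nM CPT in Tdp1-knockout DT40 cells stably expressing hTDP1, seeded 400/well; qHTS titration format.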
DT40 TDP1 no CPT: qHTS for Inhibitors of human tyrosyl-DNA phosphodiesterase 1 (TDP1): qHTS in cells in absence of CPT; DT40 Tdp1-/- hTDP1 cells, no CPT, ATP luminescence, 48 h; Potency, µM (top dose mostly 46.2 µM), usual class: inhibitors; 15% of 420,000 active; AID 686978, 2013; further: nearly all actives have a fitted effect of over 55% in size
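Growth of hTDP1-complemented DT40 Tdp1-knockout cells is measured by ATP luminescence after at least 48 hr compound exposure at 37 °C, with DMSO substituting for the 20 nM CPT used in the parallel screen.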
Each line names hits and unclear results; the compound was inactive in the other large screens; ! = not confirmed by another sample. Unless noted, the call rests on the fitted dose curve; in most records, active means well fitted curve in the direction sought with a large enough effect; inconclusive means small, poorly fitted or top-dose-only effect, or another doubt; inactive means no such curve, though single readings can be large; an effect the other way counts as inactive or inconclusive.

CCOC(=O)c1ccc(NC(=O)C2CCCN(S(=O)(=O)c3ccc(F)cc3)C2)cc1 (configuration not stated)	IL-1B inflam inh -64.3, HT1080NT lethal inconclusive, HT1080 IDH1KD tx inconclusive, DT40 TDP1 CPT inconclusive, DT40 TDP1 no CPT 23.1µM
CCOC(=O)C1CCCN(S(=O)(=O)c2ccc(F)c(C(=O)Nc3ccc(F)c(F)c3)c2)C1 (configuration not stated)	IL-1B inflam inh -66, HT1080NT lethal inconclusive, DT40 TDP1 CPT 23µM!, DT40 TDP1 no CPT 16µM
CC12CCC(C(=O)N(CSC(=S)N/N=C\c3ccccc3O)C1=O)C2(C)C (configuration not stated)	HT1080NT lethal inconclusive, HT1080 IDH1KD tx inconclusive, DT40 TDP1 CPT inconclusive, DT40 TDP1 no CPT 14.6µM
COc1ccc(OCc2nc3ccc(S(=O)(=O)Nc4ccccc4Cl)cc3[nH]2)cc1	IL-1B inflam inh -51.0, HT1080 IDH1KD tx inconclusive, DT40 TDP1 CPT inconclusive, DT40 TDP1 no CPT inconclusive
CCOc1ccc(C(=O)NNC(=O)CNC(=O)c2ccc(C)s2)cc1OC	none
COC(=O)COc1ccc(S(=O)(=O)NCc2ccc3c(c2)OCO3)cc1C	none
CC(C)c1ccc(N=C2N=C(N)c3ccccc32)cc1	IL-1B inflam inh -96.0, HT1080NT lethal 18.4µM, HT1080 IDH1KD tx inconclusive, DT40 TDP1 CPT inconclusive, DT40 TDP1 no CPT inconclusive
Cc1cc2nccc(-c3ccc(Cl)c([N+](=O)[O-])c3)n2n1	DT40 TDP1 no CPT inconclusive
CC(=O)c1ccc2c(c1)CC1(C2)Cc2cc3c(cc2C1)C(=O)CC3 (configuration not stated)	HT1080NT lethal inconclusive, HT1080 IDH1KD tx inconclusive, DT40 TDP1 CPT 5.2µM, DT40 TDP1 no CPT 3.3µM
Cc1ccc(S(=O)(=O)N2CCOC23CCN(C(=O)c2ccc(Cl)cc2Cl)CC3)cc1	IL-1B inflam inh inconclusive, HT1080NT lethal inconclusive, DT40 TDP1 CPT inconclusive, DT40 TDP1 no CPT 21µM
CCOc1ccc(NC(=O)CC2C(=O)N(c3ccc(OC)cc3)C(=O)N2Cc2ccc(OC)cc2)cc1 (configuration not stated)	DT40 TDP1 CPT inconclusive, DT40 TDP1 no CPT inconclusive
CN(CC(=O)Nc1c(Cl)cccc1Cl)C(=O)Cc1ccc(S(=O)(=O)N2CCOCC2)s1	none
CCOC(=O)N1CCN(C(=O)c2cc(-c3ccc(OCC)cc3)nc3ccccc23)CC1	HT1080NT lethal 5.01µM, HT1080 IDH1KD tx 5.01µM, DT40 TDP1 CPT 4.61µM, DT40 TDP1 no CPT 3.66µM
CCOC(=O)N(NC(=O)C(O)(c1ccccc1)c1ccccc1)c1ccccc1	DT40 TDP1 no CPT 26µM
CC1c2cc3c(cc2CCN1C(=O)c1cccc(Cl)c1)OCCCO3 (configuration not stated)	HT1080NT lethal 21µM, HT1080 IDH1KD tx inconclusive, DT40 TDP1 CPT 7.3µM, DT40 TDP1 no CPT 6.5µM
CCc1ccc(C(=O)NNC(=O)CN2C(=O)NC(CC)(c3ccccc3)C2=O)cc1 (configuration not stated)	none
COc1ccc(NC(=O)c2cc(-c3ccccc3O)n[nH]2)cc1Cl	DT40 TDP1 no CPT inconclusive
CN(C)CCNc1ncnc2c1sc1nc(N3CCCC3)c3c(c12)CC(C)(C)OC3	IL-1B inflam inh -82, HT1080NT lethal inconclusive, HT1080 IDH1KD tx 21µM, DT40 TDP1 CPT inconclusive, DT40 TDP1 no CPT 26µM
COc1ccc(CCNC(=O)/C=C/c2ccc(OC)c(S(=O)(=O)N3CCOCC3)c2)cc1	DT40 TDP1 CPT inconclusive, DT40 TDP1 no CPT 5.8µM
CC(C)CN1CCN(CCCOC(=O)Nc2cccc3ccccc23)CC1C (configuration not stated)	DT40 TDP1 no CPT inconclusive
CCN(CC)CCN(Cc1cc2cc3c(cc2[nH]c1=O)OCCO3)C(=S)NCC(C)C	IL-1B inflam inh -61.9, HT1080 IDH1KD tx inconclusive, DT40 TDP1 CPT inconclusive, DT40 TDP1 no CPT inconclusive
O=C(NCc1cccc(C(F)(F)F)c1)c1ccc2sc([C@H]3C[C@H](O)[C@@H](CO)O3)nc2c1	DT40 TDP1 CPT inconclusive, DT40 TDP1 no CPT 16µM
COc1ccc(CC2(CO)CCN(Cc3cccn3-c3ccccn3)CC2)cc1	IL-1B inflam inh inconclusive
CCn1c(C(=O)N2CCC(C(=O)NCc3ccc(OC)cc3)CC2)cc2sccc21	DT40 TDP1 CPT inconclusive
COc1cccc(/C=N\NC(C)=O)c1OC/C=C/c1ccccc1	DT40 TDP1 CPT inconclusive, DT40 TDP1 no CPT inconclusive
O=C(/C=C/c1ccccc1)Nc1cc(S(=O)(=O)N2CCOCC2)ccc1N1CCOCC1	none
Nc1ncnc2c1ncn2[C@@H]1O[C@H](CNCc2ccc(OCC(=O)Nc3nccs3)cc2)[C@@H](O)[C@H]1O	none
Cc1c(-n2cc(C(=O)c3cc(F)ccc3O)cc(C#N)c2=O)c(=O)n(-c2ccccc2)n1C	IL-1B inflam inh -56
CC(=O)Nc1ccc(NC(=O)c2c([N+](=O)[O-])c(C(C)(C)C)nn2C)cc1	DT40 TDP1 no CPT inconclusive (no result: IL-1B inflam inh)
CCOC(=O)N1CCC(NC(=O)c2cc(C(=O)Nc3cccc(C(F)(F)F)c3)ccc2CO)CC1	DT40 TDP1 CPT 5.2µM, DT40 TDP1 no CPT 3.3µM
CCCC(NC(=O)CCc1c(C)c2cc3c(-c4ccccc4)coc3cc2oc1=O)C(=O)O (configuration not stated)	none
O=C(O)C(F)=C(c1ccccc1)c1ccccc1	none

Bioassay records (PubChem)
